The test system of assay [1] is Plasmodium falciparum Sir2 (PF13_0152, Sir2A). Put plainly: Plasmodium falciparum Sir2A binding compounds – biochemical, small-molecule microarray, 635 nm fluorescence, primary screen (AID 1098).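 Note: score merges spot fluorescence intensity with its signal-to-noise ratio.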 The settings on record: fluorescence 635 nm, higher = more signal.
A short description of assay [2]: probe aDKK1 binding to arrayed compounds – biochemical, biotinylated probe, 635/667 nm fluorescence, primary screen (AID 1099).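 Note: score merges 667nm spot fluorescence with signal to noise across triplicate slides.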 The settings on record: small-molecule microarray, higher = more signal.
Assay [3] can be described thus: probe aCHRDL2 binding to arrayed compounds – biochemical, biotinylated probe, 635/667 nm fluorescence, primary screen (AID 1100). As to conditions: small-molecule microarray, higher = more signal.
Assay [4] in a line: change in splice reporter luminescence, either direction, cell-based, HEK293, spliceosome inhibition project, primary screen (AID 1101).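 Note: HEK293 cells carrying a splicing-competent luciferase reporter gene; test concentration not given here.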 The settings on record: HEK293 splicing luciferase reporter, 24 h, higher = more signal, called active from +8 up or from −8 down.
In assay [5] the target is Fibroblast growth factor 10 (Homo sapiens) (UniProt O15520). In words: compounds binding fibroblast growth factor 10 – biochemical, small-molecule microarray, 635 nm fluorescence, primary screen (AID 1102). As to conditions: FGF10 binding, fluorescence 635 nm, higher = more signal.
The test system of assay [6] is glycogen synthase kinase-3 (GSK3A per assay name; protocol says GSK3B). In words: compounds binding glycogen synthase kinase-3 – biochemical, small-molecule microarray, 635 nm fluorescence, GSK3A, primary screen (AID 1103). Note: the record names both GSK3A and GSK3B. As to conditions: fluorescence 635 nm, higher = more signal.
Assay [7] has as its target Epidermal growth factor receptor (Homo sapiens) (UniProt P00533). In words: compounds binding epidermal growth factor receptor – biochemical, small-molecule microarray, 635 nm fluorescence, primary screen (AID 1104).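 Note: score merges 667 nm emission intensity with spot signal to noise over triplicate slides.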 The settings on record: EGFR binding, higher = more signal.
For assay [8], the target named is Follistatin-related protein 3 (Homo sapiens) (UniProt O95633). Put plainly: compounds binding follistatin-related protein 3 – biochemical, small-molecule microarray, 635 nm fluorescence, primary screen (AID 1105).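 Note: score merges emission near 667 nm and signal to noise per printed spot across three slides.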 The settings on record: FSTL3 binding, higher = more signal.
Assay [9] addresses Dickkopf-related protein 1 (Homo sapiens) (UniProt O94907). In words: small molecules binding DKK1 protein – biochemical, small-molecule microarray, 635 nm fluorescence scan, primary screen (AID 1106).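 Note: score merges emission near 667 nm with signal to noise over three replicate slides.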 The settings on record: higher = more signal.
Assay [10] relates to Inhibin beta A chain (activin A). In words: small molecules binding activin A – biochemical, small-molecule microarray, 635 nm fluorescence scan, primary screen (AID 1107).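 Note: mouse activin A protein probed at 4.33 µg/mL on printed slides; score merges bound-protein fluorescence near 667 nm with spot signal-to-noise.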 As to conditions: INHBA, higher = more signal.
Assay [11] concerns Human papillomavirus type 1a protein E7 (residues 44-93). In words: small molecules binding HPV E7 44-93 – biochemical, small-molecule microarray, residues 44-93, 635 nm fluorescence, primary screen (AID 1108).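 Note: E7 fragment applied at 1 µg/mL in TBST for 1 h at 4 C; score combines spot fluorescence with its signal to noise ratio.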 The settings on record: fluorescence 635 nm, higher = more signal.
A short description of assay [12]: hepatitis C replication reporter changes, two-sided – Huh7 cells, luciferase reporter, HCV replication inhibitor project, primary screen (AID 1109).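 Note: huh7 hepatoma cells harbouring a luciferase neomycin HCV replicon reporter; luciferase luminescence as measure of HCV replicon replication; test concentration not given here.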 The settings on record: Huh7 HCV replicon luciferase reporter, 48 h; higher = more signal.
The target of assay [13] is Left-right determination factor 2 (Homo sapiens) (UniProt O00292). Put plainly: small molecules binding LEFTY2 protein – biochemical, small-molecule microarray, 635 nm fluorescence scan, primary screen (AID 1110). The settings on record: higher = more signal.
Assay [14] deals with Calmodulin-1 (Homo sapiens) (UniProt P0DP23). In words: small molecules binding calmodulin-1 with EGTA – biochemical, small-molecule microarray, Cy5-labelled CALM1, profiling panel (AID 1111).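 Note: labelled calmodulin applied in Tris saline Tween buffer holding calcium plus EGTA and DTT.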 As to conditions: Cy5-CALM1 binding fluorescence, higher = more signal.
Assay [15] has the same target. In words: small molecules binding Ca-loaded calmodulin-1 – biochemical, small-molecule microarray, Cy5-labelled CALM1, plus calcium, artefact control for SMM control-protein annotation, profiling panel (AID 1112).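 Note: score merges spot fluorescence with signal to noise from triplicate slides.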 As to conditions: Cy5-CALM1 binding fluorescence, higher = more signal.
Assay [16] can be described thus: probe aWnt5a binding to arrayed compounds – biochemical, biotinylated probe, 635/667 nm fluorescence, primary screen (AID 1113).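 Note: score merges 667 nm fluorescence intensity with signal-to-noise per printed feature.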 As to conditions: small-molecule microarray, higher = more signal.
Assay [17] is described as follows: probe aShh binding to arrayed compounds – biochemical, biotinylated probe, 635/667 nm fluorescence, primary screen (AID 1114).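 Note: probe is biotin-labelled aShh protein from a stem cell growth factor screen; measures binding of labelled protein to compounds printed on the slide; score merges feature fluorescence at 667 nm with signal-to-noise.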 The settings on record: small-molecule microarray, higher = more signal.
Assay [18] can be described thus: probe aNog binding to arrayed compounds – biochemical, biotinylated probe, 635/667 nm fluorescence, primary screen (AID 1115).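 Note: probe is biotinylated aNog protein used at 0.15 µg/mL for 1 h at 4 C; z-score combines 667 nm fluorescence of each spot with its signal to noise.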 The settings on record: small-molecule microarray, higher = more signal.
The target of assay [19] is Torsin-1A-interacting protein 1 (Homo sapiens) (UniProt Q5JTV8). In words: compound microarray binding of lysate hLAP1 – cell lysate, small-molecule microarray, COS7 lysate, 635/667 nm fluorescence, primary screen (AID 1116). As to conditions: 635 nm fluorescence, higher = more signal.
Assay [20] has as its target Alpha-bungarotoxin (Bungarus multicinctus) (UniProt P60615). In words: compounds binding labelled alpha-BTX control protein – biochemical, small-molecule microarray, Alexa647 label, 635/667 nm fluorescence, artefact control for SMM control protein annotation, profiling panel (AID 1117). As to conditions: alpha-BTX-A647 binding fluorescence, higher = more signal.

The source made the active and inactive calls.

Sequence of Left-right determination factor 2 (Homo sapiens) (O00292 whole entry, looked up): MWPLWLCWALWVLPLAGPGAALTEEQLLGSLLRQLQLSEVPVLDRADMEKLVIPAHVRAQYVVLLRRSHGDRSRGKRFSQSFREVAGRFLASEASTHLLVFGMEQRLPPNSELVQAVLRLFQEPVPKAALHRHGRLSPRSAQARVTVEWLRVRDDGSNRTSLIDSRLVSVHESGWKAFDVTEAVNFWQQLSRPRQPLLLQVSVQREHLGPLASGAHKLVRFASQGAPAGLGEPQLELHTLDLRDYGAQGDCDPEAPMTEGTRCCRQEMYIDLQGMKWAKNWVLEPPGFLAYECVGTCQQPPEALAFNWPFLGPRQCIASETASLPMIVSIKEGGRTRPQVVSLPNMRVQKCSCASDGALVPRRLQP
Sequence of Alpha-bungarotoxin (Bungarus multicinctus) (P60615 whole entry, looked up): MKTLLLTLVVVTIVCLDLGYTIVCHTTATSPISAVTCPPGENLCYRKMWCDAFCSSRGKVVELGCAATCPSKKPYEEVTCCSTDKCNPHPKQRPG
Sequence of Torsin-1A-interacting protein 1 (Homo sapiens) (Q5JTV8 whole entry, looked up): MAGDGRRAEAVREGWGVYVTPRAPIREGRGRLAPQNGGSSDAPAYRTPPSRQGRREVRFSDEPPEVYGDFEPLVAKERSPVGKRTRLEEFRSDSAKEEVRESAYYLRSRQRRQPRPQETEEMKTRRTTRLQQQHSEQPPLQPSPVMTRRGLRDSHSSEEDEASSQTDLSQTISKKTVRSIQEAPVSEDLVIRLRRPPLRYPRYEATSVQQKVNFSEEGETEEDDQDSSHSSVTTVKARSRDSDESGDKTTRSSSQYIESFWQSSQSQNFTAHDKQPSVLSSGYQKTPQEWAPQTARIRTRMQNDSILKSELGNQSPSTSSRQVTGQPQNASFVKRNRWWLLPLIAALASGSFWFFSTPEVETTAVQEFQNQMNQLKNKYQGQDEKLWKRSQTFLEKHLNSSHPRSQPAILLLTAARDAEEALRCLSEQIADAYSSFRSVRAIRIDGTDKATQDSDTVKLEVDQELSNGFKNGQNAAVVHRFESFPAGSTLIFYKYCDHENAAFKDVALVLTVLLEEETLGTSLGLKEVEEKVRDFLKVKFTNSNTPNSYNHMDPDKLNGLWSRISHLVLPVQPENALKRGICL
Sequence of Dickkopf-related protein 1 (Homo sapiens) (O94907 whole entry, looked up): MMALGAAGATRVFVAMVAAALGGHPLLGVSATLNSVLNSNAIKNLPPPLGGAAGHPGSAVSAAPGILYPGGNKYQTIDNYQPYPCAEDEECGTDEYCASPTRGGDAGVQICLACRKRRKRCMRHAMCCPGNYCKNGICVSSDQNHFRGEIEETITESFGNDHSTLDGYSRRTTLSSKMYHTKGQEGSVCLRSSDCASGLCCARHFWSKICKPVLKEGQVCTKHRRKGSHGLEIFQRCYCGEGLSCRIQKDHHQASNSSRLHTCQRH
Sequence of Fibroblast growth factor 10 (Homo sapiens) (O15520 whole entry, looked up): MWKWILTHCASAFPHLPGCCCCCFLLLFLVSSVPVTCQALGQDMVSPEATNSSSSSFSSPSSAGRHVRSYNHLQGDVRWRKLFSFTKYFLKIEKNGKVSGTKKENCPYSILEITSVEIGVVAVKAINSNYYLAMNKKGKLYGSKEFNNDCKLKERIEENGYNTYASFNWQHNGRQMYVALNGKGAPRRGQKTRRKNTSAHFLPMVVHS
Sequence of Epidermal growth factor receptor (Homo sapiens) (P00533 whole entry, looked up): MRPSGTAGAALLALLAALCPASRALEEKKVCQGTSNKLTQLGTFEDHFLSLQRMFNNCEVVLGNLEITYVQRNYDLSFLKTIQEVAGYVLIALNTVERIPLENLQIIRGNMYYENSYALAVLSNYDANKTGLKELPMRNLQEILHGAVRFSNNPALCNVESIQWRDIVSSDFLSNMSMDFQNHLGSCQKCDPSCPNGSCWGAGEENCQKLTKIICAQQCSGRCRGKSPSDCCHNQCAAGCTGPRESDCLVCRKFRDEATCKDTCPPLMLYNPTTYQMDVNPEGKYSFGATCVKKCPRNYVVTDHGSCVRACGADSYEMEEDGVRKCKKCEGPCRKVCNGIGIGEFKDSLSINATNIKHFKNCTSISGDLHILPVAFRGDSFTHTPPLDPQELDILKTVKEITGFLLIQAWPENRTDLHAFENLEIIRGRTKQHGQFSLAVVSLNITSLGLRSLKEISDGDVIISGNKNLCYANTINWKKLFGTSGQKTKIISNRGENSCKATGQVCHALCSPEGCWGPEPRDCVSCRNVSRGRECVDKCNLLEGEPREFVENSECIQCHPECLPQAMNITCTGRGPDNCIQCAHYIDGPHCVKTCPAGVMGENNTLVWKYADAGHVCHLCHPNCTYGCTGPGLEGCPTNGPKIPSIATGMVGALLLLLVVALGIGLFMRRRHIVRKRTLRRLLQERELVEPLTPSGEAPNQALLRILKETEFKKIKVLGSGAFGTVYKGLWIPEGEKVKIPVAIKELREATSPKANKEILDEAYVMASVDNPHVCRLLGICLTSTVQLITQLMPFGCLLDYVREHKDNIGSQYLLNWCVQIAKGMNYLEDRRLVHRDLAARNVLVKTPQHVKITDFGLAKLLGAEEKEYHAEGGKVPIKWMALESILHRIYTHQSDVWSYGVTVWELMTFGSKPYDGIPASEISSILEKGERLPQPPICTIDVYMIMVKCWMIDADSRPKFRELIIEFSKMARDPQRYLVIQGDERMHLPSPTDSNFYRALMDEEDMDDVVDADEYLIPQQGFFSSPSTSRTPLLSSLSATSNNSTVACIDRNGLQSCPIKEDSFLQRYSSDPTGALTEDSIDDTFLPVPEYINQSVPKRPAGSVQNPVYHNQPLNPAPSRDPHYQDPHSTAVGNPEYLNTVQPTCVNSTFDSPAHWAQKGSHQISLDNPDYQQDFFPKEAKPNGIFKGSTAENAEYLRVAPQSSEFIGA
Sequence of Follistatin-related protein 3 (Homo sapiens) (O95633 whole entry, looked up): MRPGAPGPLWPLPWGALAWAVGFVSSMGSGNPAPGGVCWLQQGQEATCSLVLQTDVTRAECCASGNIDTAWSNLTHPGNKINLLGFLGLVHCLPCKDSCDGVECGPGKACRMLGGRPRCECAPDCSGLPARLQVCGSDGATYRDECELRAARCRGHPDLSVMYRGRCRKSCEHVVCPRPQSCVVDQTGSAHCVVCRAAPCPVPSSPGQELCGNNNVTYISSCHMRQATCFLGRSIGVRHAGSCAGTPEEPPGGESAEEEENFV

Consider `COCCOC(=O)N1C(=O)[C@@]2(c3cc(C#Cc4ccc(OC)cc4)ccc31)[C@H](C(=O)NC[C@H](O)c1ccccc1)[C@H]1C(=O)O[C@H](c3ccccc3)[C@H](c3ccccc3)N1[C@@H]2c1ccc(OCCO)cc1`, for which the composite z-score in assay [1] is 1.02; in assay [2] it was -0.0284; in assay [3] it was 0.236; in assay [5] it was 1.36; in [6], 1.3; in assay [7], 0.384. The composite z-score stood at 0.863 in assay [8]; 0.324 in assay [9]; 0.269 in assay [10]; 1.42 in assay [11]; 0.46 in [13]; 1.16 in [14]. Also, the composite z-score in [15] is -0.0063; in [16], 0.0031; in assay [17] it was 0.0469; in [18], 0.371; in assay [19], 1.14; in assay [20], 1.53. Also, the z-score in [4] is -1.31 (inactive); in assay [12] it was -1.52.

For the compound `CCOC(=O)C=Cc1ccccc1O`, the composite z-score in [1] was 0.109; in assay [2], -0.0604; in [3] it was 0.329; in assay [5], 0.278; in assay [6], 0.513; in assay [7] it was 0.363. Moreover, the composite z-score in assay [8] is 0.435; in [9], -0.0242; in assay [10] it was 0.75; in assay [11], 1.22; in [13], 0.233; in assay [14] it was -0.166. Further, the composite z-score was -0.72 in [15]; -0.0462 in assay [16]; 0.151 in assay [17]; -0.0381 in [18]; 0.0446 in [19]; 0.377 in assay [20]. Moreover, the z-score in assay [4] was -1.74 (inactive); in [12], -2.36.

For the compound `CC(=O)NCCCC[C@@H]1NC(=O)[C@@H]2C[C@H](C(=O)NCCCCCCN)[C@H](c3cccc(OCCO)c3)N2C1=O`, the composite z-score was 1.04 in assay [1]; 0.504 in [2]; 0.61 in assay [3]; 0.906 in assay [5]; 0.132 in assay [6]; -0.556 in assay [7]. Further, the composite z-score in assay [8] is -0.309; in assay [9] it was -0.733; in assay [10], 0.288; in [11], 0.601; in assay [13], -0.535; in assay [14], 1.47. Also, the composite z-score in [15] is 1.35; in assay [16], -0.0519; in assay [17], -0.0066; in [18], -0.153; in assay [19], 1.79; in [20], 2.15. In addition, the z-score is 0.248 (inactive) in assay [4] and -0.69 in assay [12].

Turning to `Cc1ccc(C(C)CC(O)C2C=CC3C(=O)N(c4ccccc4)C(=O)C3N2Nc2ccc(C#N)cc2)o1` (stereo not given), the composite z-score in assay [1] was found to be 0.966; in assay [2], 0.846; in assay [3] it was 0.539; in assay [5] it was 1.12; in assay [6], 1.08; in assay [7] it was 0.202. Besides, the composite z-score in assay [8] is 0.913; in assay [9], -0.0435; in assay [10], 0.607; in [11], 1.42; in assay [13], 0.168; in assay [14] it was 1.48. The composite z-score in assay [15] was 0.314; in [16] it was -0.0044; in [17] it was 0.138; in [18], 0.526; in assay [19], 1.16; in [20], 1.17. The z-score is 3.02 (inactive) in assay [4] and 0.0453 in assay [12].

Turning to `C=C[C@@H](C)[C@H](O)c1ccc(OCCO)cc1`, the composite z-score is -0.112 in assay [1]; -0.234 in assay [2]; 0.825 in assay [3]; -1.57 in assay [5]; -1.25 in assay [6]; -2.14 in [7]. Besides, the composite z-score in assay [8] is -1.71; in [9], -1.5; in assay [10] it was -1.57; in [11], -0.355; in [13], -2.31; in [14], -0.912. The composite z-score in assay [15] is 0.521; in assay [16] it was -0.262; in [17] it was -0.289; in assay [18], -0.446; in assay [19] it was -0.73; in assay [20] it was -1.16. Moreover, the z-score in assay [4] is -0.474 (inactive); in [12], 0.27.

For `CC(C)C[C@@H]1NC(=O)[C@@]23C(=O)N[C@@H](Cc4ccccc4)C2[C@H](C)[C@@]2(C)O[C@H]2C3/C=C/C/C=C\CNC(=O)[C@@H](C)NC1=O` (stereo not given in full), the composite z-score is 1.72 in [1]; -0.416 in [2]; -0.601 in assay [3]; -0.052 in assay [5]; -0.608 in [6]; 0.401 in [7]. Besides, the composite z-score in assay [8] is 0.331; in assay [9] it was 0.431; in assay [10], 1.27; in assay [11], -0.702; in [13], 0.58; in assay [14] it was -0.463. Besides, the composite z-score in assay [15] is -1.19; in assay [16] it was -0.228; in assay [17] it was 0.0899; in [18] it was -0.636; in [19], -0.212; in [20] it was -0.116. Besides, the z-score in [4] was -1.34 (inactive); in assay [12], 0.0935.

On to `CN1C(=O)C2C=CC(C(O)c3cc(C(F)(F)F)cc(C(F)(F)F)c3)N(NC(=O)OC(C)(C)C)C2C1=O` (stereo not given), for which the composite z-score in assay [1] came out at 0.733; in [2], 0.781; in [3], 1.05; in assay [5], 0.959; in assay [6], 1.3; in assay [7] it was 0.497. Besides, the composite z-score in assay [8] is 1.32; in [9] it was -0.868; in assay [10], 0.279; in assay [11], 1.38; in [13] it was 0.106; in [14], 2.45. The composite z-score was 0.666 in assay [15]; -0.0607 in assay [16]; -0.0626 in [17]; 2.04 in [18]; 1.48 in assay [19]; 1.23 in assay [20]. Further, the z-score is -0.149 (inactive) in assay [4] and -1.24 in assay [12].

Regarding `CC(C)CCC[C@@H](C)[C@H]1CC[C@@]2(C)C3=C(CC[C@]12C)[C@@]1(C)CC[C@H](OC(=O)c2ccccc2)C(C)(C)C1CC3` (stereo not given in full), the composite z-score is 0.238 in assay [1]; -0.279 in assay [2]; -0.501 in [3]; 0.155 in assay [5]; 0.21 in assay [6]; 0.375 in assay [7]. In addition, the composite z-score in assay [8] is 0.429; in assay [9], 0.61; in assay [10] it was -0.0754; in assay [11], 0.359; in assay [13], 0.593; in assay [14], -0.0989. The composite z-score is -0.647 in [15]; -0.124 in assay [16]; -0.414 in assay [17]; -0.0252 in [18]; -0.251 in assay [19]; 0.261 in [20]. Also, the figures for the z-score in [4] and in assay [12] were -1.54 (inactive) and -0.313, respectively.
